# In the library only some 0.77% were active in any assay of this set; here they are far more common.
# RE007 growth inh = qHTS Assay for Inhibitors of the HIV-1 protein Vpr. hit rate 0.21% among 360,000. S. pombe RE007 Vpr strain, BacTiter-Glo ATP luminescence, 24 h. Potency, µM (top dose mostly 92.2 µM), most hits filed as inhibitors; active = well fitted falling curve with a large enough effect; inconclusive = small, poorly fitted or top-dose-only effect; inactive = no such curve, though single readings can be large or run the other way; also: nearly all actives have a fitted effect of over 50% in size
#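 Fission yeast RE007 carrying one integrated HIV-1 vpr copy, seeded at OD 0.01 in PMG+AL medium with 23 nL pinned compound. Grown 24 h at 30 degrees; viability read by BacTiter-Glo luminescence after 5 min.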
# NS1 inh = qHTS Assay for Inhibitors of Influenza NS1 Protein Function; AID 2326, 2010; hit rate 0.4% among 270,000; Potency, µM (doses to about 46.1 µM); calls by dose curve; also: actives are rising curves; nearly all actives have a fitted effect of over 50% in size
#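 OD600 was taken as the measure of yeast growth restored by compound in an NS1-expressing S. cerevisiae strain. Cells had been washed out of glucose medium and diluted 1:100 into galactose -URA medium, pH 6.0.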
# LmPK inh = qHTS Assay for Inhibitors of Leishmania Mexicana Pyruvate Kinase (LmPK); Q27686; purified LmPK, Kinase-Glo ATP luminescence, 1 h; Potency, µM (top dose mostly 57.5 µM), hits mostly inhibitors; hit rate 0.37% among 290,000; AID 1721, 2009
# Target sequence (Q27686 whole entry, looked up): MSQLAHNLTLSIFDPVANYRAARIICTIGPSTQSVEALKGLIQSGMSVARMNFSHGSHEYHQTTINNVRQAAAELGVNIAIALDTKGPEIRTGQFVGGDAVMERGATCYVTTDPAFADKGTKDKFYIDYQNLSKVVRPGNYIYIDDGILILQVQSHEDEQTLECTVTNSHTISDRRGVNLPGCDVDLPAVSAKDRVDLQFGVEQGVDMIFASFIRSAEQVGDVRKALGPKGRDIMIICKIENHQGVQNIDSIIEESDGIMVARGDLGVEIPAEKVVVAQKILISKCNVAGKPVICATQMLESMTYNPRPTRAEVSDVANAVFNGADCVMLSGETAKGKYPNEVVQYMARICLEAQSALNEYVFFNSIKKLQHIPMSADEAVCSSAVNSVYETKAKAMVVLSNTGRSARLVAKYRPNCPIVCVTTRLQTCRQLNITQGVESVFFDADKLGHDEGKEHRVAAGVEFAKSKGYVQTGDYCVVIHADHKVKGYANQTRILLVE
#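 0.1 nM LmPK, 0.5 mM PEP, 0.1 mM ADP; 50 mM imidazole pH 7.2, 7 mM MgCl2, 50 mM KCl; 1 h RT. Kinase-Glo luminescence readout, normalized to no-enzyme (full inhibition) and uninhibited wells.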
# TbPYK inhibitor = qHTS of Trypanosoma Brucei Inhibitors | TbPYK enzyme, Kinase-Glo Plus ATP luminescence, 45 min | pyruvate kinase (Trypanosoma brucei), Q57TT1 | hit rate 0.12% among 410,000 | Potency, µM (highest dose often 76.8 µM), usual class: inhibitors | AID 624173, 2012; also: nearly all actives have a fitted effect of over 50% in size
#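 Readout: single end-point luminescence (Kinase-Glo Plus, 10 min). Reaction conditions were TbPYK/substrate plus 130 uM ADP, 45 min at RT, pH 7.2 TEA buffer. No-enzyme wells served as controls, and data were normalized before concentration-response fitting.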
# NS1 inh valid = Assay for Inhibitors of Influenza NS1 Protein Function: Hit Validation; shares compounds with NS1 inh; influenza NS1 function cell assay, 15-point titration; activity change, negative = inhibition, % at 32.9 µM; 1,400 tested, under 10 active; AID 492980, 2010; calls by dose curve
# PR8 titer = Assay for Inhibitors of Influenza NS1 Protein Function: Influenza virus replication assay in MDCK cells infected with virus A/PR/8/34; MDCK infected influenza A/PR/8/34, virus titer TCID50; stronger effect = lower value; hit rate 30% among 95; virus titer (log TCID50), log10 TCID50 at 5 µM; shares compounds with NS1 inh; call rule not given here
# Hits are given with their value; n = inactive; u = inconclusive; x = no result given. Unless noted, calls follow the shape of the dose curve; as a rule, active = well fitted curve in the direction sought with a large enough effect; inconclusive = small, poorly fitted or top-dose-only effect, or another doubt; inactive = no such curve, though single readings can be large; an effect the other way counts as inactive or inconclusive.
SMILES,RE007 growth inh,NS1 inh,LmPK inh,TbPYK inhibitor,NS1 inh valid,others
CCn1cc(S(=O)(=O)c2ccccc2)c(=O)c2cc(F)c(N3CCCC3)cc21,x,x,x,n,x,
COc1ccc(CSc2nc(O)cc(=O)n2CC(C)C)cc1F,n,3.5µM,n,n,u,
COc1ccc(C2N(c3ccc(F)cc3)C(=O)C3CCCN32)cc1 (stereo not drawn),n,1.1µM,n,n,n,
CCOC(=O)c1c(NC(N)=O)sc(C)c1C,n,n,n,n,x,
O=C(N=C1SCC(=O)N1c1ccccc1Cl)c1ccco1,n,11µM,n,n,n,
Cc1ccc2cccc(NC(=S)NC(=O)c3ccnn3C)c2n1,n,16µM,n,n,n,
Cc1ccc(-c2nnc(NCc3nc4ccccc4[nH]3)c3ccccc23)cc1S(=O)(=O)N(C)C,n,5.6µM,n,n,n,PR8 titer=7.5
Cc1ccc(Cn2c(C)c(CNCC(C)c3ccccc3)c(C(=O)O)c2C)cc1 (stereo not drawn),x,x,x,n,x,
O=C(NCc1ccc2[nH]c3c(c2c1)CCCC3)c1ccc(S(=O)(=O)N2CCCC2)cc1,n,13µM,n,n,n,PR8 titer=7
COc1ccc(CCN2C(=O)c3oc4cc(C)cc(C)c4c(=O)c3C2c2ccc(F)cc2)cc1OC (stereo not drawn),x,x,x,n,x,
COC(=O)C1=C(C)NC2=C(C(=O)CC(C)(C)C2)C1c1ccccn1 (stereo not drawn),n,n,n,n,x,
CN(Cc1ccccc1)c1ccc(C(CC(N)=O)NC(=O)c2ccc(Br)cc2)cc1[N+](=O)[O-] (stereo not drawn),n,5µM,n,n,u,
COc1ccccc1NC(=O)NCC1(N(C)C)CCCCC1,n,u,n,n,n,
COc1ccc(-c2nc3n(n2)C(c2ccccc2OC)C(C(=O)Nc2cccnc2)=C(C)N3)cc1 (stereo not drawn),x,x,x,n,x,
CC1=C(C(=O)NCc2cccc(Br)c2)C2(CCCCC2)OC1=O,x,x,x,n,x,
Cn1c(=O)cc(SCC(=O)N2CCN(c3ccccc3F)CC2)c2ccc(Cl)cc21,x,x,x,n,x,
CCOc1ccc(NC(=S)N2CCc3cc(OC)c(OC)cc3C2COc2ccc3c(C)cc(=O)oc3c2)cc1 (stereo not drawn),n,11µM,n,n,n,
O=C(Nc1ccon1)c1ccc2c(c1)OCO2,n,n,n,n,x,
COc1ccc(C(=O)N/C(=C/c2cccc3ccccc23)C(=O)NCCc2c[nH]c3ccccc23)cc1OC,n,11µM,n,n,u,
COc1cc(C2C3C(=O)N(Cc4ccccc4)C(=O)C3ON2c2ccccc2)cc(OC)c1OC (stereo not drawn),n,11µM,n,n,u,
C=C1NC(=O)c2cc(CN(C)c3ccc(C(=O)N[C@@H](CCC(=O)O)C(=O)O)s3)ccc2N1,x,x,x,n,x,
Cc1ccc(C(=O)N/C(=C\c2ccc(-c3ccc(Br)cc3)o2)C(=O)NC2CCS(=O)(=O)C2)cc1 (stereo not drawn),n,u,n,n,n,
CCN1CCN(CCCNC(=O)C2CCCN(c3nnc(-n4cccc4)s3)C2)CC1 (stereo not drawn),n,5µM,n,n,n,
CSc1cc(-c2ccc(Cl)cc2)c(C(=O)NN)s1,n,u,n,n,n,
CCN1C(=O)c2cccc3c(NS(=O)(=O)c4ccc(NC(C)=O)cc4)ccc1c23,n,n,n,n,x,
SMILES,RE007 growth inh,NS1 inh,LmPK inh,TbPYK inhibitor,NS1 inh valid,others
COc1ccc2c(c1)c(CC(=O)Nc1cc(C)ccc1C)c(C)n2C(=O)c1ccc(Cl)cc1,n,u,n,n,n,
CN(C)S(=O)(=O)c1ccc2c(c1)N(CC(=O)NCc1ccc(F)cc1)C(=O)CS2,x,x,x,n,x,
COc1ccc(OC)c(S(=O)(=O)N(C)CC(=O)Nc2ccccc2OC)c1,n,n,n,n,x,
O=[N+]([O-])c1ccc(N/N=C/c2cn(-c3ccccc3)nc2-c2ccccc2)cc1,n,u,n,n,n,
Cn1c(=O)cc(OCC(=O)NCCCN2CCN(Cc3ccccc3)CC2)c2ccccc21,n,11µM,n,n,n,
COc1ccc(N2CCN(Cc3nnc(-c4cccc(Br)c4)o3)CC2)cc1,x,x,x,n,x,
COc1ccc(NC(=O)CSc2nc3nc(C)c(Cc4ccccc4)c(C)n3n2)cc1OC,x,x,x,n,x,
CO[C@H]1C[C@@H]2CC[C@@H](C)[C@@](O)(O2)C(=O)C(=O)N2CCCC[C@H]2C(=O)O[C@H]([C@H](C)C[C@@H]2CC[C@@H](OCCO)[C@H](OC)C2)CC(=O)[C@H](C)/C=C(\C)[C@@H](O)[C@@H](OC)C(=O)[C@H](C)C[C@H](C)/C=C/C=C/C=C/1C,x,x,x,n,x,
O=C(NNC(=O)c1ccc(Br)cc1)c1ccncc1,n,u,n,n,n,
COc1ccc(OCC(=O)Nc2cccc(-c3nc4ccccc4s3)c2C)cc1,x,x,x,n,x,
COc1ccc(-c2n[nH]c(=S)n2-c2ccccc2C)cc1OC,n,n,u,u,x,
COc1ccccc1NC(=O)Cn1c(=O)oc2cc(S(=O)(=O)NCc3ccccc3)ccc21,x,x,x,n,x,
O=C(Nc1ccc2c(c1)CCC2)c1cc(S(=O)(=O)Nc2ccc(F)cc2)c(Cl)cc1Cl,n,14µM,n,n,n,PR8 titer=n
O=C(c1ccncc1)N1CCC2(CCCN(c3cccc(-c4ccccc4)c3)C2)CC1,x,x,x,n,x,
CCOC(=O)C1=C(C)N=C2SC(C(=O)OC)=CC(=O)N2C1c1cccc(OC)c1 (stereo not drawn),n,14µM,n,n,n,
COc1ccc(Nc2nc(NCc3ccco3)nc(N/N=C/c3ccc(O)cc3)n2)cc1,n,11µM,n,n,u,
Cc1ccc2oc(=O)c3cc(C(=O)Nc4ccc(F)cc4F)sc3c2c1,x,x,x,n,x,
C[N+](C)(C)CC(=O)N/N=C\c1ccncc1,x,n,x,x,x,
CCCCn1c(C)cc2cc(O)ccc21,n,10µM,n,n,u,
Nc1cccc([N+](=O)[O-])c1,n,n,n,n,x,
COc1ccc(Oc2nc(C)cc(C)c2C#N)cc1,n,u,n,n,n,
Cc1cc2cc(CNC(=O)c3cccc([N+](=O)[O-])c3)ccc2[nH]1,n,14µM,n,n,n,
CCC(C)n1c(=N)c(C(=O)NC2CCCCC2)cc2c(=O)n3cc(C)ccc3nc21 (stereo not drawn),x,x,x,n,x,
Clc1cccc(CN2CCC(Cc3ccccc3)CC2)c1,n,u,n,n,n,
O=C(O)CC1=C(O)C(=O)N(c2ccccc2)C1c1ccc(Br)cc1 (stereo not drawn),n,7.9µM,n,n,n,
CCOC(=O)c1cn(Cc2ccccc2)nn1,n,1.4µM,n,n,n,
CCC1(c2ccccc2)C(=O)NC(=O)N(C(=O)c2ccccc2)C1=O (stereo not drawn),x,x,x,n,x,
Cc1nc2c(ncn2-c2ccccc2)c(=O)n1NC(=O)CN1CCN(C)CC1,n,3.5µM,n,n,n,
O=C(O)CCn1cc(/C=C/C(=O)c2ccc(Cl)cc2)c(-c2ccc(Br)cc2)n1,u,n,n,n,x,

# High-throughput results: PubChem BioAssay, National Center for Advancing Translational Sciences (NCATS)
